Assay outcomes deposited in PubChem BioAssay by several laboratories.
Shown are actives, neighbours in structure and some others; about 3.6% of the full set was active somewhere.
TROY signal inh: TROY signaling inhibition; Q293 LMP1-TROYcd NF-kB luciferase reporter, 4 h; inhibition, % at 10 µM; 360,000 compounds, 0.98% hits; AID 1347056;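 active = compounds whose plate-normalised and pattern-corrected inhibition of the luciferase reporter signal at the single screening dose is 50% or more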
HSF-1 act: increases HSF-1 driven luciferase reporter signal. activation, % at 9 µM. 300,000 compounds, 1.7% hits. NIH3T3-HGL HSF-1 luciferase reporter, MG132, 8 h; 100% = twice DMSO control signal. AID 504408;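 active = mean replicate activation of at least 50% with a set share of replicates each reaching 50%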;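 also: 0% = median of the neutral control wells and 100% = twice that signal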
TWEAK Fn14 block: inhibitors of TWEAK-Fn14 interaction signaling; TWEAK-stimulated Fn14 reporter cells, luciferase luminescence, 8 h; AID 1159606; 360,000 compounds, 2% hits; inhibition, % at 10 µM; in the data active = inhibition above about 50%
LGR2 inh: Drosophila LGR2 receptor signaling inhibition; HEK293 LGR2, CRE-luciferase, bursicon-stimulated, 4 h; inhibition, % at 9.99 µM; 380,000 compounds, 0.35% hits; AID 720647;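 active = drop in luminescence signal, shown as inhibition above about 50% in the replicate tests, limit read from the data, passing the limit was not always enough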;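 also: agonist challenge used bursicon conditioned medium at about half maximal strength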
HSF1 inh: HSF1 inhibition; activity change, negative = inhibition, % at 7.5 µM (by protocol); 300,000 compounds, 0.77% hits; NIH3T3-HGL HSE-luciferase, MG132-induced, luminescence 8 h; stronger effect = lower value;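 active = more than half of replicate wells show activity change below -50%, luminescence cut by over half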;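 also: luciferase reports HSF-1 transcriptional activity via heat shock element; 0% = median of DMSO wells and -100% = zero luminescence signal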
LMP1 NFkB inh: Epstein-Barr LMP1 NF-kappaB reporter inhibition; LMP1-induced NF-kappaB luciferase reporter cells, luminescence; inhibition, % at 12.5 µM; 350,000 compounds, 0.69% hits; AID 504558; in the data active = inhibition above about 41%;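 also: 0% = neutral control wells and 100% = reference inhibitor control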
Active calls of the source: *.

`Cc1cccc(Cn2nc(C(C)(C)C)cc2C(=O)Nc2ccc(F)cc2)c1` gave TROY signal inh 58*, HSF-1 act -14, TWEAK Fn14 block 26, LGR2 inh inconclusive, HSF1 inh -17 and LMP1 NFkB inh 9.
Screening CS(=O)(=O)Nc1ccc2c(c1)[C@H]1C[C@H](CC(=O)NCc3cccc(F)c3)O[C@H](CO)[C@H]1O2 returned LGR2 inh 7.
`CCOC(=O)C(C)N1C(=O)S/C(=C\c2ccc(-c3ccccc3C(=O)O)o2)C1=O` (configuration not stated) gave TROY signal inh 0, HSF-1 act -19, TWEAK Fn14 block 8, LGR2 inh 7, HSF1 inh -2 and LMP1 NFkB inh -1.
For CC1CCc2sc(C(=O)NCC(C)(C)N3CCOCC3)cc2C1 (configuration not stated) the results were TROY signal inh 1, HSF-1 act 24, TWEAK Fn14 block -10, LGR2 inh -11, HSF1 inh 4 and LMP1 NFkB inh -5.
Cc1nc(NC(=O)/C=C/c2ccc(Cl)cc2Cl)sc1C(=O)N(C)C was read as TROY signal inh -36, HSF-1 act -81, TWEAK Fn14 block 38, HSF1 inh -76* and LMP1 NFkB inh -48.
Screening CCOc1ccc(NC(=O)c2ccco2)cc1 returned TROY signal inh 10, HSF-1 act 19, TWEAK Fn14 block 21, LGR2 inh 9, HSF1 inh 18 and LMP1 NFkB inh -1.
Screening O=C(C[C@@H]1C=C[C@H](NC(=O)Nc2ccccc2)[C@H](CO)O1)NCc1ccccn1 returned LGR2 inh -10.
NC(=O)CSc1ncc(-c2ccc([N+](=O)[O-])cc2)[nH]1 was read as TROY signal inh -5, TWEAK Fn14 block -10, LGR2 inh -2 and LMP1 NFkB inh -6.
O=C(Nc1cc(Cl)ccc1O)c1snnc1-c1ccccc1 was read as TROY signal inh 55*, HSF-1 act -7, TWEAK Fn14 block 9, HSF1 inh -1 and LMP1 NFkB inh 13.
For C[C@@H]1CN([C@@H](C)CO)C(=O)c2cccc(NS(=O)(=O)c3ccccc3)c2O[C@H]1CN(C)S(=O)(=O)c1ccc(Cl)cc1 the results were LGR2 inh 9.
For CN1CCN(/N=C/c2ccc(N(c3ccccc3)c3ccccc3)cc2)CC1 the results were TROY signal inh 64*, HSF-1 act 6, TWEAK Fn14 block 15, LGR2 inh 78*, HSF1 inh 5 and LMP1 NFkB inh 87*.
`Cc1nnc(-c2cnn(-c3ccccc3)c2N)n1Cc1cccc(C(F)(F)F)c1` gave TROY signal inh -21, HSF-1 act -69, TWEAK Fn14 block -18, HSF1 inh -60* and LMP1 NFkB inh 2.
For Cc1[nH]n(-c2ccccc2)c(=O)c1N=Nc1ccc(C(=O)O)cc1 the results were TROY signal inh -27, HSF-1 act 3, TWEAK Fn14 block -8, LGR2 inh -11, HSF1 inh -7 and LMP1 NFkB inh -12.
Screening COc1ccc(C(=O)/C(=C/O)N=Nc2ccc(F)cc2)cc1 returned TROY signal inh 3, HSF-1 act 20, TWEAK Fn14 block -20, LGR2 inh -19, HSF1 inh 9 and LMP1 NFkB inh -12.
`CC(C)NC(=O)N1[C@@H]2Cn3c(cccc3=O)[C@H]1[C@@H](C(=O)N1CCC(Cc3ccccc3)CC1)[C@@H]2CO` gave LGR2 inh -4.
Screening C[C@@H]1CN([C@@H](C)CO)C(=O)c2cc(NC(=O)CCC(F)(F)F)ccc2O[C@@H](C)CCCCO[C@@H]1CN(C)S(=O)(=O)c1ccccc1 returned LGR2 inh -2.
For CC(=O)Nc1nc(-c2ccc3ccccc3c2)cs1 the results were TROY signal inh -72, HSF-1 act 87*, TWEAK Fn14 block 9, LGR2 inh -99, HSF1 inh 43 and LMP1 NFkB inh -51.
CN1CCN(CC(=O)Nc2cccc(S(=O)(=O)N(C)c3ccccc3)c2)CC1 was read as TROY signal inh -5, TWEAK Fn14 block -2 and LMP1 NFkB inh 74*.
Screening CCOC(=O)c1ccc(NC(=S)N2CCSC2c2ccc(OC)cc2)cc1 (configuration not stated) returned TROY signal inh 5, HSF-1 act -45, TWEAK Fn14 block 15, LGR2 inh 7, HSF1 inh -40 and LMP1 NFkB inh 67*.
